Compounds with a hit are over-represented: about 0.98% of the library has one in this group of screens.
E coli Lon inh: inhibitors of E. coli Lon protease, primary screen, biochemical, fluorescence polarization. P0A9M0. purified E. coli Lon protease. inhibition, % at 7.94 µM. 360,000 compounds, 0.42% hits. AID 602123, 2011; in the data active means inhibition above about 13%, passing the limit was not always enough;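 further: 0% = enzyme with probe and DMSO and 100% = no enzyme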
EBV gp42 inh: Epstein-Barr virus gp42 inhibitors, primary screen, biochemical, uHTS, fluorescence polarization | Glycoprotein 42 (Epstein-Barr virus (strain AG876)), Q1HVG2 | Fluorescence polarization binding assay, mP read-out | inhibition, % (tested at 21.74 µM) | 220,000 compounds, 0.42% hits | AID 1085, 2008; in the data active means inhibition above about 50%
Target sequence (Q1HVG2 whole entry, looked up): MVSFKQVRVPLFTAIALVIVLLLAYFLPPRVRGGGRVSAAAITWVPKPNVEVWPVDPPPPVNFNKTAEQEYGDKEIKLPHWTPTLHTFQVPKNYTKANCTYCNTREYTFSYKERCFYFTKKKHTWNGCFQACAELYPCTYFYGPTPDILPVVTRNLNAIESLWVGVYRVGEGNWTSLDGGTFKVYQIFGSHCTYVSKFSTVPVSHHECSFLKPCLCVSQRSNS
LANA DNA inh: inhibitors of KSHV C-LANA binding to DNA, primary screen, biochemical, fluorescence polarization, FAM-LBS DNA, MBP-C-LANA, single point; Kaposi's sarcoma herpesvirus LANA C-terminal domain (residues 932-1162) DNA binding; inhibition, % at 9 µM; 340,000 compounds, 0.078% hits; AID 504423, 2011;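 active means highest replicate inhibition at or above 60% at 9 µM, even if other replicates fall short; inactive means all replicates below 60% inhibition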;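 further: 0% = neutral control wells and 100% = 4 µM acridine orange control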
cardiac RTF act: cardiac RTF calcium sensitivity activators, primary screen, biochemical, IANBD-TnC fluorescence, EC20 calcium; AID 493008, 2010; activation, % at 7.2 µM; IANBD-labeled TnC RTF fluorescence at EC20 calcium; 0% EC20 calcium, 100% full calcium; 340,000 compounds, 0.24% hits; Troponin I, cardiac muscle (Homo sapiens) + Troponin T, cardiac muscle (Homo sapiens) + …;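 active means activation above the mean over all tested compounds plus 3 SD, cut at about 30% in these data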;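 further: rise in fluorescence read as greater calcium sensitivity of cardiac thin filaments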
Keap1-Nrf2 PPI: Keap1-Nrf2 protein-protein interaction inhibitors, primary screen, biochemical, fluorescence polarization, single point. Kelch-like ECH-associated protein 1 (Homo sapiens), Q14145. Keap1 Kelch-Nrf2 peptide fluorescence polarization, 1536-well. inhibition, % at 9.4 µM. 340,000 compounds, 0.15% hits; in the data active means inhibition above about 12%;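 further: human Keap1 Kelch domain with fluorescein labeled Nrf2 9mer peptide probe; 0% = neutral control wells and 100% = peptide positive control; higher means more block of Keap1 binding to Nrf2 peptide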
Cardiac RTF inh: cardiac RTF calcium sensitivity inhibitors, primary screen, biochemical, IANBD-TnC fluorescence, EC70 calcium; Troponin I, cardiac muscle (Homo sapiens) + Troponin T, cardiac muscle (Homo sapiens) + …; IANBD-labeled cardiac RTF, Ca2+ fluorescence; inhibition, % at 7.15 µM; 340,000 compounds, 0.12% hits;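 active means inhibition above the mean inhibition of all tested compounds plus 3 SD, cut at about 17% in these data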;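 further: assay run at fixed EC70 calcium of 1.6 mM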
Numbers without * were called inactive; i = inactive; ? = inconclusive; nt = not tested or not shown; + = active, no number.

SMILES	E coli Lon inh	EBV gp42 inh	LANA DNA inh	cardiac RTF act	Keap1-Nrf2 PPI	Cardiac RTF inh
NC(=O)c1c(NC(=O)Cn2nc(C(=O)O)c3ccccc3c2=O)sc2c1CCCC2	-0.8	52.8*	1.1	-1.5	-11.6	0.2
CSC(=NS(=O)(=O)c1ccc(N)cc1)NS(=O)(=O)c1cccs1	-3.9	nt	68.5*	-1.1	5.0	4.4
O=C(O)CN1C(=O)/C(=C/c2ccc(N3CCCCC3)o2)SC1=S	-6.8	-2.4	-9.7	14.7	-26.9	-12.5
CCC(CC)C(=O)NCc1ccc2c(c1)cc(C)n2C	10.2	-18.9	0.9	-0.7	1.0	-8.4
Cc1cc(=O)oc2cc(OCC(=O)N/N=C/c3cc([N+](=O)[O-])ccc3O)ccc12	-9.3	91.5*	-0.4	-6.2	-2.7	-15.5
COc1ccc2c(c1)/C(=C/c1cc(OC)c(OC)c(OC)c1)C(=O)N2	4.3	nt	2.5	-5.3	1.8	-0.8
CC1CC1c1ccc(/C=C(\C#N)C(=O)Nc2ccc(Cl)cc2)o1 (configuration not stated)	-11.5	10.6	0.0	11.9	-5.1	0.6
N#C/C(=C/c1ccc(N2CCCCCC2)o1)c1cccc(F)c1	-26.3	-2.5	0.4	25.6	-10.4	-35.2
O=C1c2cccc3cccc(c23)C(=O)N1Cc1cccnc1	0.2	-3.4	-1.3	-2.7	3.3	-2.7
O=C1/C(=C/c2cccnc2)SC(=S)N1Cc1ccco1	-7.2	nt	3.0	-6.7	-0.2	0.8
Cc1ccc(-c2cn3nc(-c4ccccc4)c(-c4ccccc4)nc3n2)cc1	-61.5	125.6*	nt	nt	nt	nt
CC(=O)c1c(C)oc2c1cc(NS(=O)(=O)c1ccc(C(=O)O)cc1)c1ccccc12	2.9	nt	-0.1	-4.8	5.3	4.6
COc1ccc(C2C=C(c3ccc(Br)s3)Nc3ncnn32)cc1OC (configuration not stated)	nt	91.4*	nt	nt	nt	nt
O=C1c2cccc3c(N4CCCCC4)ccc(c23)C(=O)N1c1ccc(O)cc1	-52.6	-7.0	11.7	115.5*	?	-194.4
CN(CC(=O)N(C)CC(=O)Nc1c(Cl)cccc1Cl)Cc1ccc(Br)s1	-18.4	nt	-1.9	0.0	-4.2	-0.7
CCN1/C(=C/c2ccc3cc(C)ccc3[n+]2C)Sc2ccc3sccc3c21	-55.6	+	-4.6	3.7	-3.3	-24.5
Cc1oc(C)c2c(=O)ccc3c(c12)OC(N)=C(C#N)C3c1ccccc1Cl (configuration not stated)	-102.0	-18.1	3.4	13.3	-14.8	-25.6
COc1ccc(S(=O)(=O)NC2CC(=O)N(c3cccc(F)c3)C2)cc1OC (configuration not stated)	-3.7	nt	-1.1	3.2	-0.6	-20.2
CCOC(=O)CN1C(=O)S/C(=C/c2ccco2)C1=O	-8.4	nt	-1.6	5.4	-1.3	-7.1
CC(C)C[C@@H](CN1CCC[C@@H]1CN1C(=S)NC[C@@H]1Cc1ccc(O)cc1)N1C[C@H](Cc2ccc(O)cc2)N(CCc2ccccc2)C1=S	2.6	nt	nt	nt	nt	nt
Cc1c(C=O)c2ccccn2c1C(=O)c1ccccc1Cl	1.5	nt	-3.0	-2.0	-3.8	1.1
COc1ccc(NC(=O)/C(C#N)=C\c2ccc(N3CCOCC3)o2)cc1	i	-317.2	-44.8	135.0*	-293.8	-161.3
N#CC1=C(N)OC2=C(CC/C2=C\c2ccccc2)C1c1ccccc1 (configuration not stated)	-221.7	94.6*	1.1	127.3*	-8.8	-220.9
COc1ccc(C(NC(C)=O)c2cc(Cl)c3cccnc3c2O)cc1 (configuration not stated)	3.3	nt	2.5	-2.6	-4.8	-3.6
O=c1c(/C=N/Nc2ccccc2)c(Sc2nnnn2-c2ccccc2)nc2ccccn12	-130.4	152.4*	1.6	32.0*	0.1	-60.0
SMILES	E coli Lon inh	EBV gp42 inh	LANA DNA inh	cardiac RTF act	Keap1-Nrf2 PPI	Cardiac RTF inh
C=CCn1c(=O)/c(=C/c2cc(OC)c(OC)c(OC)c2)s/c1=C(/C#N)c1nc2ccccc2n1C	0.8	95.9*	28.6	36.7*	29.9*	0.7
COc1ccc(C2CC(=O)C(C=NCC(C)C)=C(O)C2)cc1 (configuration not stated)	-14.9	nt	-0.4	-6.2	1.1	-12.9
CCOC(=O)c1c(C)[nH]c(C(=O)OCC(=O)N2CCc3ccccc32)c1C	1.0	-29.0	-0.3	-3.7	-2.9	3.7
N#Cc1c(SCC(N)=O)nc2c(c1-c1ccc(O)cc1)CCCC2	-1.5	110.6*	4.2	-2.9	1.0	-4.5
C[C@H]1CN([C@@H](C)CO)C(=O)CCCn2nncc2CO[C@H]1CN(C)C(=O)C1CC1	-5.1	nt	nt	nt	nt	nt
Cc1ccccc1Nc1ncccc1C(=O)N1CCOCC1	56.5*	-28.2	-2.3	0.7	0.7	-7.6
Nc1ccc(-c2c3ccc(=O)cc-3oc3cc(O)ccc23)cc1C(=O)O	-117.5	nt	110.2*	+	25.8*	i
CC(=O)c1cccc(S(=O)(=O)N2CCC(C(=O)Nc3cccc(C(=O)NC4CC4)c3)CC2)c1	-5.1	nt	-0.3	2.2	-3.5	-8.0
CCN1/C(=C/C=C/c2oc3ccc4ccccc4c3[n+]2CC)Oc2ccc3ccccc3c21	nt	162.2*	nt	nt	nt	nt
OCC1OC(c2ccc(O)cc2O)C(O)C1O (configuration not stated)	-8.3	nt	nt	nt	nt	nt
Cc1cc(-c2nc3c4c5c(sc4[nH]c(=O)n3n2)CCC5)c(C)o1	-5.1	60.0*	2.1	-6.0	-1.9	5.3
CCOC(=O)/C(C#N)=C\c1ccc(O)c(OC)c1	-5.3	-15.3	-1.0	-4.8	0.1	-2.3
CCOC(=O)[C@]12CCC=C1N(Cc1cccc3ccccc13)C(=O)[C@H](CC(=O)NCCc1ccccc1OC)C2	-3.4	nt	nt	nt	nt	nt
O=C(NC(Cc1ccccc1)C(=O)Oc1ccc2c(C(F)(F)F)cc(=O)oc2c1)OCc1ccccc1 (configuration not stated)	73.7*	6.8	14.7	0.0	4.9	-9.8
Cc1nnc(N2C(=O)C(O)=C(C(=O)c3ccco3)C2c2cccc3ccccc23)s1 (configuration not stated)	-18.9	41.3	0.1	6.1	-6.8	-7.6
CCCCNC(=O)CN1C(=O)c2cccc(N)c2C1=O	11.8	62.5*	3.2	4.8	2.9	0.2
CSc1nc(SCC(=O)O)c2sc3nc(-c4ccccc4)c4c(c3c2n1)CCC4	-1.9	53.2*	25.9	-13.0	-49.7	4.5
CCN1/C(=C/c2ccc3cc(C)ccc3[n+]2CC)Sc2cc(C)ccc21	-146.6	-72.9	-9.4	50.9*	-18.8	-104.8
O=Nc1ccc(NO)c2ccccc12	-0.9	nt	nt	nt	nt	nt
COc1ccc(CNC(=O)/C=C/[C@H]2O[C@@H](n3ccc(=O)[nH]c3=O)[C@H](O)[C@@H]2O)cc1	-1.5	nt	nt	nt	nt	nt
O=C1CC(c2ccc(O)c(O)c2)Oc2c1ccc(O)c2O (configuration not stated)	-8.9	-0.9	96.7*	-6.2	-2.5	-0.8

Compound activity: PubChem, several laboratories
